Reference: PubChem BioAssay AID1850 (Southern Research Specialized Biocontainment Screening …, 2009)
Among all 310,000 compounds or so, about 1,000 (0.32%) were called active. Not all results are given here. Results with a measured potency or affinity are listed apart. Unmarked numbers belong to inactive results. How the calls were made is not given here.

Assay: Inhibition of PhoP regulon, Salmonella typhi GFP reporter cells, confirmation, 4 h (AID 1850);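 further: 0% = induced wells with vehicle and 100% = uninduced wells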
Settings: Salmonella Typhi PhoP-promoter GFP reporter, fluorescence, at 50 µM, active compounds read high

Point of comparison: `C#CCOCCOCCOCCNc1nc(N2CCN(C(=O)Cn3cc(CCCN=C(N)N)nn3)CC2)nc(N2CCN(C(=O)[C@H]([C@@H](C)CC)n3cc(CCCCN)nn3)CC2)n1`, inhibition -18%. Against it:
- CC(=O)c1c(C)[nH]c(C(=O)N2CCN(c3ccccn3)CC2)c1C — higher, 2.98%
- Nc1nnc(SCC(=O)OCC(=O)c2ccccc2Br)s1 — higher, 1.19%
- C#CCOCCOCCOCCNc1nc(N2CCN(C(=O)CCCCCCCCCCNC(=O)Cn3cc(C[C@@H](C)O)nn3)CC2)nc(N2CCN(C(=O)CCCCCCCCCCNC(=O)[C@@H](CCC(=O)O)n3cc(CCCCCN)nn3)CC2)n1 — lower, -25.1%
- C#CCOCCOCCOCCNc1nc(N2CCN(C(=O)CCCCCCCCCCNC(=O)Cn3cc(CCCCCN)nn3)CC2)nc(N2CCN(C(=O)CCCCCCCCCCNC(=O)Cn3cc(C[C@@H](C)O)nn3)CC2)n1 — higher, -2.3%
- C#CCOCCOCCOCCNc1nc(N2CCN(C(=O)CCCCCCCCCCNC(=O)[C@H](CCC(=O)O)n3cc(CCCCCN)nn3)CC2)nc(N2CCN(C(=O)CCCCCCCCCCNC(=O)[C@@H]([C@H](C)O)n3cc(C)nn3)CC2)n1 — higher, -1.84%
- C#CCOCCOCCOCCNc1nc(N2CCOCC2)nc(N2CCN(C(=O)CCCCCCCCCCNC(=O)[C@@H]([C@H](C)CC)n3cc(CCCCCN)nn3)CC2)n1 — higher, 2.64%
- C#CCOCCOCCOCCNc1nc(N2CCN(C(=O)CCCCCCCCCCNC(=O)Cn3cc(CCCCCN)nn3)CC2)nc(N2CCN(C(=O)CCCCCCCCCCNC(=O)[C@H](CO)n3cc(CCCCCN)nn3)CC2)n1 — higher, 16.5%
- C#CCOCCOCCOCCNc1nc(N2CCN(C(=O)Cn3cc(CCCCN)nn3)CC2)nc(N2CCN(C(=O)[C@H]([C@@H](C)CC)n3cc(CCCN=C(N)N)nn3)CC2)n1 — higher, 5.45%
- C#CCOCCOCCOCCNc1nc(N2CCN(C(=O)CCCCCCCCCCNC(=O)Cn3cc(C[C@@H](C)O)nn3)CC2)nc(N2CCN(C(=O)CCCCCCCCCCNC(=O)[C@@H]([C@H](C)O)n3cc(C)nn3)CC2)n1 — lower, -25.3%
- CN(CC(=O)NCc1ccncc1)S(=O)(=O)c1ccc(F)cc1 — higher, 9.34%
- COc1cc(C(=O)NCC(=O)N/N=C(\C)Cc2ccccc2)cc(OC)c1OC — higher, 8.05%
- Cc1cccc(CC(C)NC(=O)c2cc(COc3ccc(C)c(C)c3)on2)n1 (stereo not drawn) — higher, -0.63%
- CCN(CC(=O)N1CCC(C(N)=O)CC1)S(=O)(=O)c1ccc(Cl)cc1 — higher, -8.55%
- Cc1ccc(-c2noc(CSc3nnc(CCc4ccccc4)n3-c3ccccc3)n2)cc1 — higher, -7.22%
- CCCCc1ccc(NC(=O)Nc2c(C)n(C)n(-c3ccccc3)c2=O)cc1 — higher, -5.72%
- O=C(NNC(=O)C1C2C=CC(C2)C1C(=O)O)c1cc(Cl)ccc1O (stereo not drawn) — higher, -4.67%
- COc1ccc(C2NCCc3c2[nH]c2ccccc32)cc1CSc1nc2ccccc2s1 (stereo not drawn) — higher, -3.05%
- COc1cc(C2NCCc3c2[nH]c2ccccc32)ccc1OC(C)C (stereo not drawn) — higher, -4.21%
- CC(=O)N1CCN(S(=O)(=O)c2cccc(C(=O)NNC(=O)COc3ccc(Cl)cc3C)c2)CC1 — higher, 3.91%
- COc1ccc(Cn2c(O)c(/C=N/NC(=O)c3ccccc3O)c(=O)[nH]c2=O)cc1 — higher, -3.02%
- Cc1ccccc1NC(=S)NCC(c1cccnc1)N(C)C (stereo not drawn) — higher, 4.06%
- Cc1cccc(CN2CCc3c([nH]c4ccccc34)C2)c1 — higher, 8.05%
- COc1ccccc1CN1CCc2c([nH]c3ccccc23)C1 — higher, 3.76%
- CSc1ccc(CN2CCc3c([nH]c4ccccc34)C2)cc1 — higher, 2.22%
- Clc1cccc(CN2CCc3c([nH]c4ccccc34)C2)c1 — higher, 1.94%
- O=C(C1CCCN(S(=O)(=O)c2cccc3nonc23)C1)N1CCC(Cc2ccccc2)CC1 (stereo not drawn) — higher, -9.59%
- CS(=O)(=O)c1ccc(Cl)c(C(=O)NC2CCSc3ccccc32)c1 (stereo not drawn) — higher, 12.6%
- COc1ccccc1/C=N/NC(=O)c1ccc(-c2ccccc2)cc1 — higher, -0.08%
- COc1ccc(C2CC(=O)C3=C(C2)Nc2ccccc2NC3c2coc3ccccc3c2=O)cc1OC (stereo not drawn) — higher, -2.61%
- Cc1ccc(Nc2cc(C)nc3ccccc23)c(C)c1 — higher, 10.4%
- COc1cccc2c(N/N=C/c3ccccc3)cc(C)nc12 — higher, 0.63%
- COc1ccc2nc(C)cc(N/N=C/c3ccc(F)cc3)c2c1 — higher, -3.4%
- Cc1ccc2nc(C)cc(N/N=C/c3cccc(O)c3)c2c1 — higher, -4.26%
- Cc1cc(Nc2ccc(C)c(C)c2)c2ccccc2n1 — higher, -4.07%
- COc1ccc(/C=N/Nc2cc(C)nc3ccc(OC)cc23)c(OC)c1 — higher, 0.09%
- COc1ccc(Nc2cc(C)nc3c(C)cccc23)cc1OC — higher, -3.72%
- CC(=O)c1ccc(Nc2cc(C)nc3c(C)cc(C)cc23)cc1 — higher, 7.05%
- CCCCOc1ccc(NC(=O)C(=O)NCCCn2ccnc2)cc1 — higher, -4.73%
- CC[C@H](C)[C@@H]1NC(=O)c2cc([N+](=O)[O-])cc(F)c2NCCCC[C@@H](C(N)=O)NC(=O)[C@H](CCCCN)NC1=O — higher, 1.42%
- CCOc1ccc(CNc2nnnn2C)cc1OC — higher, -3.66%
- COc1ccc(NS(=O)(=O)c2cccc(NC(=O)NCCCl)c2)cc1 — lower, -19.5%
- CC(=O)Nc1ccc(/C=N/N2C(=O)NC(C)(c3ccc(OC(F)F)cc3)C2=O)cc1 (stereo not drawn) — higher, -10%
- Cc1ccc(NC(=O)CSCC(=O)Nc2ncc3c(n2)CC(c2ccco2)CC3=O)cc1 (stereo not drawn) — higher, 2.49%
- CCOc1cc(/C=C2\CCCC(C(=O)C(F)(F)F)=C2O)ccc1O — higher, -4.72%
- CN(CC(=O)Nc1cccc(F)c1)C(=O)c1ccncc1 — higher, -3.54%
- CCOC(=O)N1CCN(C2CCCN(C(=O)c3ccccc3SC)C2)CC1 (stereo not drawn) — higher, 4.8%
- O=C(COc1ccccc1C(=O)c1cnn(-c2ccccc2)c1)Nc1ccccc1 — higher, -4.89%
